In PubChem BioAssay (NCATS):
Inconclusive results are not listed. Active and inactive are the calls of the source. Calls come from the whole dose curve; as a rule, active = well fitted curve in the direction sought with a large enough effect; inconclusive = small, poorly fitted or top-dose-only effect, or another doubt; inactive = no such curve, though single readings can be large or run the other way.

system: not listed separately; assay: KB-3-1 P-gp reporter qHTS against the NCATS DSHEA and TCM libraries (AID 1919975); settings: KB-3-1 parental cells, CellTiter-Glo luminescence viability, 72 h; series mostly up to 26.1 µM; activity change, negative = inhibition: at the top concentration; note: 0% is about no effect
In short: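 Cell viability by CellTiter-Glo luminescence following ~72 h compound exposure (concentration-response). Uses parental, non-P-gp-overexpressing KB-3-1 line, 500 cells/well in DMEM/10% FBS, attached ~4 h before dosing.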

Compound	activity change, negative = inhibition
O=C(O)c1cc(O)c(O)c(O)c1	1.73% (inactive)
CCCCCCCCCCCCCCCCCC(=O)O	-3.04% (inactive)
C[S+](CC[C@H](N)C(=O)O)C[C@H]1O[C@@H](n2cnc3c(N)ncnc32)[C@H](O)[C@@H]1O (stereo not given in full)	9.34% (inactive)

system: not listed separately; assay: qHTS Counterscreen for compound interference against the NCATS DSHEA and TCM libraries (AID 1919978); settings: firefly luciferase detection reagent interference, luminescence;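 note: compounds preincubated with 1 µM D-luciferin or buffer before detection reagent; % of control where 0% means no effect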
In short: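 With 1 uM D-luciferin or phosphate buffer only, compounds at final 19.5 nM–39.8 uM were incubated for 15 min at room temperature. Luciferase detection reagent was then added, and luminescence was measured after a further 30 min at room temperature.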

Compound	max response
O=C(O)c1cc(O)c(O)c(O)c1	-2.87% (inactive)
CCCCCCCCCCCCCCCCCC(=O)O	4.77% (inactive)
C[S+](CC[C@H](N)C(=O)O)C[C@H]1O[C@@H](n2cnc3c(N)ncnc32)[C@H](O)[C@@H]1O (stereo not given in full)	-4.63% (inactive)

system: not listed separately; assay: Dual reporter qHTS for agonist of Pregnane X Receptor (hPXR) against the NCATS DSHEA and TCM libraries: Fluorescence readout (AID 1920058); settings: PXR dual reporter cells; series mostly up to 40 µM; activation: at the top concentration; note: 0% is about no effect
In short: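 hPXR-Luc HepG2 cells, 2000/well in charcoal-stripped serum, attached 5 h, dosed for ~24 h at 37 °C. Fluorescence read is CellTiter-Fluor viability (Ex/Em 405/540 nm); rifampicin positive, tetraoctyl ammonium bromide (92 µM) cytotoxicity controls.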

Compound	activation
O=C(O)c1cc(O)c(O)c(O)c1	-29% (inactive)
CCCCCCCCCCCCCCCCCC(=O)O	-3.79% (inactive)
C[S+](CC[C@H](N)C(=O)O)C[C@H]1O[C@@H](n2cnc3c(N)ncnc32)[C@H](O)[C@@H]1O (stereo not given in full)	-1.51% (inactive)

target: Nuclear receptor subfamily 1 group I member 2 (Homo sapiens) (UniProt O75469); assay: Dual reporter qHTS for antagonist of Pregnane X Receptor (hPXR) against the NCATS DSHEA and TCM libraries: Luminescence Readout (AID 1920060); settings: hPXR dual reporter cells, luciferase luminescence, antagonist mode; series mostly up to 40 µM; activity change, negative = inhibition: at the top concentration;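 note: HepG2 cells carrying hPXR luciferase reporter stimulated with rifampicin at 2 µM; 0% is about no effect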
Source text: Assay Development and Screening Technology Laboratory (ADST)
National Center for Advancing Translational Sciences (NCATS), Rockville, MD
National Institute of Health (NIH), Bethesda, Maryland
Dietary Supplements and Natural Products have minor oversight of their safety and efficacy. We assembled a collection of Dietary Supplements and Natural Products (DSNP) as well as Traditional Chinese Medicinal (TCM) Plant extracts, which were screened against an in vitro panel of assays, including a liver cytochrome p450 enzyme panel, CAR/PXR signaling pathways, and P-gp transporter assays, to assess their activity. This pipeline facilitated the interrogation of Natural Product-Drug Interaction (NaPDI) through prominent metabolizing pathways. In addition, we compared the activity profiles of the DSNP/TCM substances with those of an approved drug collection. Many of the approved drugs have well-annotated mechanisms of action (MOA) while the MOAs for most of the DSNP and TCM samples remain unknown. Based on the premise that compounds with similar activity profiles tend to share similar targets or MOA, we clustered the library activity profiles to identify overlap with the NCATS Pharmaceutical Collection to predict the MOAs of the DSNP/TCM substances. Overall, we highlight four significant bioactivity profiles (measured by p-values) as examples of this prediction. To assess broad cytotoxicity, we employed screening against a HepG2 cell line. In addition, transporter-mediated drug interactions are utilized in the characterization of DDIs using a P-glycoprotein (P-gp) assays. To profile potential P-gp activity, a differential cell viability was measured against two cell lines: a parental KB-3-1 human cervical adenocarcinoma cell line and the drug-resistant subline KB-8-5-11 that overexpresses P-gp.
To this end, we profiled both collections for potential CAR and/or PXR activity, employing a previously published 1536-well qHTS assay.
[1] […]
8; Read; Fluorescence; ViewLux plate reader. […]
11; Read; Luminescence; ViewLux plate reader. […]

Chain of Nuclear receptor subfamily 1 group I member 2 (Homo sapiens) (O75469 whole entry, looked up): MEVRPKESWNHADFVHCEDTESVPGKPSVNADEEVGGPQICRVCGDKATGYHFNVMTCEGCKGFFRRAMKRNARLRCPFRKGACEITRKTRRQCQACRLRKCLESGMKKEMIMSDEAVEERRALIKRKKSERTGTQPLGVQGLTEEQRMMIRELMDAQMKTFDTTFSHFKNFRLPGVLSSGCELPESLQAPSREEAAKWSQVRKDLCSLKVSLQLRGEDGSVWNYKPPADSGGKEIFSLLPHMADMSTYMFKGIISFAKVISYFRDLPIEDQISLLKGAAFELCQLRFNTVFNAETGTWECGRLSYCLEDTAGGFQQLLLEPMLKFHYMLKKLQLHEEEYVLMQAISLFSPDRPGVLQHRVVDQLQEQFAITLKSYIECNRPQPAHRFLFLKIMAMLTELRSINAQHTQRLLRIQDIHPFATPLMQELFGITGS

Compound	activity change, negative = inhibition
O=C(O)c1cc(O)c(O)c(O)c1	-22.1% (inactive)
CCCCCCCCCCCCCCCCCC(=O)O	-6.96% (inactive)
C[S+](CC[C@H](N)C(=O)O)C[C@H]1O[C@@H](n2cnc3c(N)ncnc32)[C@H](O)[C@@H]1O (stereo not given in full)	162% (inactive)

system: not listed separately; assay: Dual reporter qHTS for antagonist of Pregnane X Receptor (hPXR) against the NCATS DSHEA and TCM libraries: Fluorescence Readout (AID 1920061); settings: PXR dual reporter cells, antagonist mode; series mostly up to 40 µM; activity change, negative = inhibition: at the top concentration; note: 0% is about no effect
In short: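 In antagonist mode, 2 uM rifampicin was added to hPXR-Luc HepG2 cells alongside test substances, incubated 24 h at 37 C; luminescence gave reporter activity, and CellTiter-Fluor fluorescence (405/540 nm) gave viability.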

Compound	activity change, negative = inhibition
O=C(O)c1cc(O)c(O)c(O)c1	-12.8% (inactive)
CCCCCCCCCCCCCCCCCC(=O)O	12.8% (inactive)
C[S+](CC[C@H](N)C(=O)O)C[C@H]1O[C@@H](n2cnc3c(N)ncnc32)[C@H](O)[C@@H]1O (stereo not given in full)	2.15% (inactive)
